PubChem BioAssay (NCATS)
Several values for one entry are separate records, joined by “and”; a condition that tells them apart may be missing. Equal entries are not always repeated. Records with an inconclusive call do not appear. Activity calls are given as the source filed them. Unless noted, calls follow the shape of the dose curve; as a rule, active = well fitted curve in the direction sought with a large enough effect; inconclusive = small, poorly fitted or top-dose-only effect, or another doubt; inactive = no such curve, though single readings can be large; an effect the other way counts as inactive or inconclusive.

Experiments:
[1] = Stat Signaling Pathway (AID 446; active = well fitted curve in either direction with a large enough effect, not every such curve was filed as active;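 also: ME-180 cervical cancer cells given 40 pM IL-6 alongside compound; SIE-controlled beta-lactamase reporter measured as 460/530 nm FRET emission ratio; % is scaled to controls: 0 for no effect and ±100 for the full control effect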)
Method in brief: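 ME-180 SIE-bla cells; overnight plating; cpd + IL-6 40 pM, 5 h, 37 C; LiveBLAzer 2.5 h RT; 460/530 nm emission ratio. Normalized to 300 pM IL-6 and 125 nM JAK inhibitor controls.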

[2] = target: Glucocorticoid receptor (Homo sapiens) (UniProt P04150); experiment: GR-GFP Redistribution (AID 450;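 active = compounds whose dose series gives a full or clear partial fitted curve of increased nuclear translocation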; also: potency is read from the fitted curve at half-maximal effect); conditions: U2OS GR-GFP nuclear translocation, laser cytometry, 2 h
[3] = target: Glucocorticoid receptor (Homo sapiens) (UniProt P04150); experiment: GR-EFC Redistribution (AID 451; calls by dose curve; also: potency is read from the fitted curve at half-maximal effect); conditions: CHO-K1 GR-EFC translocation, beta-gal luminescence, 2 h
Method in brief: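 CHO-K1 cells stably expressing nuclear-localized β-gal enzyme acceptor and GR fused C-terminally to the enzyme donor fragment; ligand-driven nuclear translocation restores β-gal by complementation. Compounds titrated up to 46 uM final, 2 h at 37 °C; luminescence read.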

[4] = target: Mitogen-activated protein kinase 10 (Mus musculus) (UniProt Q61831); experiment: JNK3 AlphaScreen Assay (AID 530; active = well fitted curve in either direction with a large enough effect, not every such curve was filed as active;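 also: kinase came from lysate of stimulated human HepG2 cells; signal reports phosphorylation of biotinylated GST-cJun 1-79 at Ser73 with 10 µM ATP; % is scaled to controls: 0 for no effect and ±100 for the full control effect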)
Method in brief: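 JNK3 came from HepG2 lysates pre-activated with IL-1beta and TNF-alpha and phosphorylated biotinylated GST-cJun (1-79) at 10 uM ATP, pH 7.6, room temperature. Compounds were titrated. AlphaScreen signal used anti-phospho-cJun (Ser73) antibody.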

[5] = target: 3',5'-cyclic-AMP phosphodiesterase 4B (Homo sapiens) (UniProt Q07343); experiment: qHTS Assay for Inhibitors of PDE-IV (AID 607; active = well fitted activation curve with a large enough effect in the main read-out, with a control signal flat, not every such curve was filed as active; also: % of control where 0% means no effect)
Method in brief: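 ACTOne HEK293 cells carry a modified cAMP-gated CNG channel and express endogenous PDE4; plated 1000 cells/well, compounds up to 22.9 uM final. Membrane-potential dye fluorescence (ex 535/em 590) was read; parental cells received 10 uM forskolin + 100 uM RO 20-1724.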

[6] = Confirmation and Secondary Assay for Modulators of Hemoglobin Beta Chain Splicing at IVS2 654 locus (AID 910);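 also: per-well total GFP intensity by laser scanning cytometry after 2-day treatment; % of control where 0% means no effect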
Method in brief: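 HeLa cells stably carrying EGFP interrupted by mutant beta-globin IVS2-654 intron (CMV-driven) were treated with compound for 2 days at 37C; corrected splicing was scored as total peak GFP intensity per well (488 nm excitation, 500-520 nm emission).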

[7] = Confirmation and Secondary Assay for Modulators of Hemoglobin Beta Chain Splicing at IVS2 705 locus (AID 930);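 also: HeLa cells stably expressing the EGFP-705 splicing reporter; GFP fluorescence per well restored by corrected splicing of the IVS2-705 intron in EGFP; % of control where 0% means no effect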
Method in brief: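 First, HeLa EGFP-705 cells are seeded at 500/well in Optimem with 2% FCS and left overnight. Next, compound or DMSO is added for 2 days. Finally wells are laser-scanned and total peak GFP intensity scored.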

[8] = qHTS Assay for Lipid Storage Modulators (AID 1519; calls by dose curve; as to activity change, negative = inhibition: % is scaled to controls: 0 for no effect and ±100 for the full control effect); conditions: Drosophila S3 cells, BODIPY lipid droplet/cell ratio, laser cytometry, cells loaded with oleic acid
Method in brief: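 Cells seeded at 5,000 per well were treated with compounds over a concentration series and loaded with oleic acid (400 uM, as added). Lipid droplet fluorescence (488 nm excitation, 500-530 nm channel) was read by laser-scanning cytometry and normalized to 20 uM Triacsin C.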

[9] = target: Ubiquitin carboxyl-terminal hydrolase 1 (Homo sapiens) (UniProt O94782); experiment: Inhibitors of USP1/UAF1: Pilot qHTS (AID 504865);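 also: rhodamine fluorescence freed from ubiquitin-rhodamine substrate followed over time; top concentration of the series differs between compounds; % is scaled to controls: 0 for no effect and ±100 for the full control effect; nearly all actives have a fitted effect of over 35% in size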
Method in brief: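 USP1/UAF1 complex at 1 nM preincubated 15 min at room temperature with compound, then Ub-Rho substrate added at 150 nM final. Fluorescence (480/540 nm) read kinetically in 50 mM HEPES pH 7.8, 0.5 mM EDTA, 1 mM TCEP, 0.1 mg/ml BSA, 0.01% Tween-20.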

[10] = target: DNA dC->dU-editing enzyme APOBEC-3G (Homo sapiens) (UniProt Q9HC16); experiment: qHTS for inhibitors of Vif-A3G interactions: Validation (AID 588379); also: 0% is about no effect
Method in brief: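 HeLa cells stably expressing Vif and A3G-eYFP, 700 cells/well, incubated overnight at 37 deg C, then exposed to compound overnight at 37 deg C. Inhibition of Vif-mediated degradation read as increased yellow fluorescence (Ex 488/Em 500-530) by laser-scanning cytometry.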

[11] = tested on: Zika virus NS2B-NS3 protease; experiment: Primary screen GU AMC qHTS for Zika virus inhibitors (AID 1347154); also: potency is read from the fitted curve at half-maximal effect; nearly all actives have a fitted effect of over 70% in size
Method in brief: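 Unlinked Zika NS2B hydrophilic domain/NS3 protease domain noncovalent complex (25 nM final) in 10 mM Tris-HCl pH 8.0, 0.01% Tween 20, with AMC peptide substrate. Fluorescence (ex 340, em 450 nm) change over 15 min, room temperature; percent inhibition fitted to 4-parameter Hill equation.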

[12] = tested on: Zika virus NS2B-NS3 protease (linked construct); experiment: Primary screen NINDS Rhodamine qHTS for Zika virus inhibitors (AID 1347160); also: % is scaled to controls: 0 for no effect and ±100 for the full control effect; nearly all actives have a fitted effect of over 55% in size
Method in brief: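 Purified linked NS2B-NS3 protease (NS2B hydrophilic domain joined to NS3 protease by flexible linker), 25 nM in 10 mM Tris-HCl pH 8.0, 0.01% Tween 20. Compounds titrated, 15 min preincubation at room temperature; 1.5 microM Rhodamine110 substrate, FITC fluorescence change over 15 min.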

[13] = HPAF-II Cancer Cell Toxicity qHTS against the NCATS CANVASS Library (AID 1347346); also: potency is read from the fitted curve at half-maximal effect; nearly all actives have a fitted effect of over 55% in size
Method in brief: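 HPAF-II cells were seeded at 1000 cells/well, allowed to settle for 4 h at 37 degrees C, then exposed to compounds in an 11-point series for 72 h. Viability was read by CellTiter-Glo luminescence.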

[14] = SW1088 Cancer Cell Toxicity qHTS against the NCATS CANVASS Library (AID 1347350); also: nearly all actives have a fitted effect of over 75% in size
Method in brief: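 Quantitative HTS format: an 11-concentration series was applied to 1000 cells/well following a 4-hour attachment. Cultures ran 72 hours before ATP luminescence detection by CellTiter-Glo.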

[15] = COV-362 Cancer Cell Toxicity qHTS against the NCATS CANVASS Library (AID 1347352); also: potency is read from the fitted curve at half-maximal effect
Method in brief: (§1)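 Cells were seeded at 1000 per well and allowed to settle 4 hours at 37 degrees C before pin transfer of compounds as an 11-point series. Viability was read by CellTiter-Glo luminescence after 72 hours' exposure.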

[16] = HEK-293 Cancer Cell Toxicity qHTS against the NCATS CANVASS Library (AID 1347355); also: potency is read from the fitted curve at half-maximal effect; nearly all actives have a fitted effect of over 65% in size
Method in brief: as §1

[17] = HPAF-II 24hr Apoptosis Induction qHTS against the NCATS CANVASS Library (AID 1347356); also: 0% is about no effect
Method in brief: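 HPAF-II cells (500/well) in DMEM + 10% FBS were treated with an 11-point compound series for 24 hours at 37 degrees C. Caspase-3/7 activity was then read by Caspase-Glo DEVD luminescence after 15 min.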

[18] = HEK293 18hr Apoptosis Induction qHTS against the NCATS CANVASS Library (AID 1347357); also: 0% is about no effect
Method in brief: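 HEK293 cells (500/well, DMEM + 10% FBS) treated with an 11-point series for 18 h at 37 degrees C. Caspase-3/7 activity read by Caspase-Glo luminescence after 15 min at room temperature.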

[19] = HPAF-II 12hr Apoptosis Induction qHTS against the NCATS CANVASS Library (AID 1347358); also: 0% is about no effect
Method in brief: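 HPAF-II cells (500/well, DMEM + 10% FBS) were exposed to compounds for 12 hours at 37 degrees C. Caspase-3/7 activity was then read by Caspase-Glo 3/7 luminescence after 15 min at room temperature.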

[20] = HEK293 24hr Apoptosis Induction qHTS against the NCATS CANVASS Library (AID 1347359); also: 0% is about no effect
Method in brief: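 HEK293 cells (500/well, DMEM + 10% FBS) were exposed to compounds in an 11-point series for 24 hours at 37 degrees C, then caspase-3/7 activity was read by Caspase-Glo DEVD luciferase luminescence after 15 min.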

[21] = HPAF-II 18hr Apoptosis Induction qHTS against the NCATS CANVASS Library (AID 1347360); also: 0% is about no effect
Method in brief: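 HPAF-II cells at 500/well were exposed for 18 h at 37 C to an 11-point compound series. Caspase-3/7 activity was read by Caspase-Glo luminescence after 15 min at RT.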

[22] = HEK293 12hr Apoptosis Induction qHTS against the NCATS CANVASS Library (AID 1347361); also: 0% is about no effect
Method in brief: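 HEK293 cells (500/well) were exposed to an 11-point qHTS concentration series for 12 hours at 37 degrees C. Caspase-3/7 activity was then read by DEVD-substrate luciferase luminescence after 15 min at room temperature.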

Sequence of Glucocorticoid receptor (Homo sapiens) (P04150 whole entry, looked up, the tested form may be a part): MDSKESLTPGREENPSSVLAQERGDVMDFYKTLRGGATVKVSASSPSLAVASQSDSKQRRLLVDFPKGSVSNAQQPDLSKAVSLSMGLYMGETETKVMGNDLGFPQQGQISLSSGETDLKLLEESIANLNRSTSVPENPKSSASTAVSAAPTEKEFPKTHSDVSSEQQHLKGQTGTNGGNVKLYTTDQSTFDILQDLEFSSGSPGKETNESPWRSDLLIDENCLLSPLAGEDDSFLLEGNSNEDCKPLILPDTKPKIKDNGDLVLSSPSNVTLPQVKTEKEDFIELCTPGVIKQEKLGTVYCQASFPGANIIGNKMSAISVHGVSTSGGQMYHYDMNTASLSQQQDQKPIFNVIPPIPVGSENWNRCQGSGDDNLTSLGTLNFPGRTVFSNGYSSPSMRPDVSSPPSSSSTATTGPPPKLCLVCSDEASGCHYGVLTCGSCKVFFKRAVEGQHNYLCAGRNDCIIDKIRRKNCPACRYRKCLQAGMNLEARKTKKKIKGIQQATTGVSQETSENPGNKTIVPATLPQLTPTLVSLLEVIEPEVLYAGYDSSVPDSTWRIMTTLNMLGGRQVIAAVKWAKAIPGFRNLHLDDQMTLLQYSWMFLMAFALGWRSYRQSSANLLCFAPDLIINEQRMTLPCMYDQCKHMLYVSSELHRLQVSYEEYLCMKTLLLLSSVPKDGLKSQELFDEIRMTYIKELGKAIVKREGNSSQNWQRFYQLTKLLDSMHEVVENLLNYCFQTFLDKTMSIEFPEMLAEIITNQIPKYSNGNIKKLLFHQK
Sequence of 3',5'-cyclic-AMP phosphodiesterase 4B (Homo sapiens) (Q07343 whole entry, looked up): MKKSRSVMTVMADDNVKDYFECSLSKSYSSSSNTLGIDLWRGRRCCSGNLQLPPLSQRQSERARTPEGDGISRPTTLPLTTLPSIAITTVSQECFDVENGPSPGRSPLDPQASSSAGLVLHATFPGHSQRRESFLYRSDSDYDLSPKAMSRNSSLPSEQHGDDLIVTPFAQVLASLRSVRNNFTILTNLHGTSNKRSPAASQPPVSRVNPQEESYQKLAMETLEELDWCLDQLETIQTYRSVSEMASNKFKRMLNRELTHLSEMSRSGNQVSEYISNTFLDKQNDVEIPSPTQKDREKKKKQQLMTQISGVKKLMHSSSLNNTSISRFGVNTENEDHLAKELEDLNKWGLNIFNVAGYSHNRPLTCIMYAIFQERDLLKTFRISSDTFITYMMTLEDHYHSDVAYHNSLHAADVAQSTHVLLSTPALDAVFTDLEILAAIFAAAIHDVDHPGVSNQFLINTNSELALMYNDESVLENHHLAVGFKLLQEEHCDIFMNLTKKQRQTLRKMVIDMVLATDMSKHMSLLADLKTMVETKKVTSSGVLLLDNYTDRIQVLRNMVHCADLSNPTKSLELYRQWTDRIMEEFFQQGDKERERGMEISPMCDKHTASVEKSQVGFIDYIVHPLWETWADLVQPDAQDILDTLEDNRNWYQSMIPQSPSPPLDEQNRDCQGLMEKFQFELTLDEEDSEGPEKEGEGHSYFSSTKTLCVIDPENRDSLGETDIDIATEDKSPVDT
Sequence of DNA dC->dU-editing enzyme APOBEC-3G (Homo sapiens) (Q9HC16 whole entry, looked up): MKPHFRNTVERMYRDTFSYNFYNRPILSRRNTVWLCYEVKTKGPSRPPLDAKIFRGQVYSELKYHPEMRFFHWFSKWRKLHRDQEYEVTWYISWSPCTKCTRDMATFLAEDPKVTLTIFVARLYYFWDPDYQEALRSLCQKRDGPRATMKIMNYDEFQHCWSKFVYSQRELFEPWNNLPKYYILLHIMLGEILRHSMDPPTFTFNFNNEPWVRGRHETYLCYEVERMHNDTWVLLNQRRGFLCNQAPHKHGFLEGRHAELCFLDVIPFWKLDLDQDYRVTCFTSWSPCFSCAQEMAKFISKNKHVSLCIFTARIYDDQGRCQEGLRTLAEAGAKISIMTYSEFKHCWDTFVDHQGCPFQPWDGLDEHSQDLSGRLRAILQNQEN
Sequence of Ubiquitin carboxyl-terminal hydrolase 1 (Homo sapiens) (O94782 whole entry, looked up): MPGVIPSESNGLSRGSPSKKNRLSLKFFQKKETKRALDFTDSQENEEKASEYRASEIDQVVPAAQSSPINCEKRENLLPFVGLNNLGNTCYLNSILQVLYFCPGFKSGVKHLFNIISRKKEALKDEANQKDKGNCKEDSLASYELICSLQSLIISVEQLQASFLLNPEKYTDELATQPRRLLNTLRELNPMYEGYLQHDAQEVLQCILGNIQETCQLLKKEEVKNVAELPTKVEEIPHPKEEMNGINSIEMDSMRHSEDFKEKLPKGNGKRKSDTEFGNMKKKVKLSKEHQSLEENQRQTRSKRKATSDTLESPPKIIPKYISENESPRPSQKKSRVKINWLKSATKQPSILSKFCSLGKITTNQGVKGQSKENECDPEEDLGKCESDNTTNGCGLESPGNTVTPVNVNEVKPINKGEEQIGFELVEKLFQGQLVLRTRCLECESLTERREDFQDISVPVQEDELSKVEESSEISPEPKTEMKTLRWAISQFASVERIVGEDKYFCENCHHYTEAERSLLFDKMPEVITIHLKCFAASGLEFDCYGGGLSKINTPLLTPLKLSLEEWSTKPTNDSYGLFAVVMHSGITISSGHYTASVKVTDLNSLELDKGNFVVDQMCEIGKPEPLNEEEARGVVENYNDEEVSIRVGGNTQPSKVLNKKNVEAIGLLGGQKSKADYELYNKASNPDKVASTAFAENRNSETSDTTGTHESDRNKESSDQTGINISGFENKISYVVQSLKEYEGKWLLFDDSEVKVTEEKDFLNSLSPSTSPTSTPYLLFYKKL

COc1ccc2c(c1)[nH]c1c(C)nccc12
-9.39% and 13.6%: max response ([8]; measured here: lipid channel max response)
active: Potency [11] 3.36 µM | Potency [13] 27.3 µM | Potency [15] 38.6 µM | Potency [16] 7.62 µM
-2.86% and 7%: max response ([8]; measured here: cell count channel max response)
inactive: outcome [1] | Potency [2] > 20.6 µM | Potency [3] > 20.6 µM | outcome [4] | Potency [5] | Potency [6] | outcome [7] | activity change, negative = inhibition ([8]; at 25.7 µM (top of the series)) -4.61% | activity change, negative = inhibition ([8]; at 57.5 µM (top of the series)) 2.5% | Potency [9] | Potency [10] | Potency [12] | Potency [14] | outcome [17] | Potency [18] | outcome [19] | Potency [20] | outcome [21] | Potency [22]
